Results reported in PubChem BioAssay AID1159580 (chemical genetic matrix, 2015).
About 2,000 (36%) of roughly 5,500 compounds were called active. Not shown: some 18% with an inconclusive outcome. No stated cut-off is given here; in the data, active means normalized growth mostly below about 0.91 (no sharp cut-off); inconclusive means no clear call, values can overlap the other calls; inactive means mostly above about 0.92. This is one part of the list.

Assay: chemical genetic growth profiling, strain panel (AID 1159580);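 further: tested at 20 µM; growth read once vehicle control cultures reached saturation at 30 °C; 1 = growth at the plate median or of vehicle wells; lower values mean less growth of the strain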
Conditions: S. cerevisiae deletion strains, growth OD

Measured: normalized growth

CNc1ncnc2c1ncn2[C@H]1C[C@H](OP(=O)(O)O)[C@@H](COP(=O)(O)O)O1
inactive: locus YAL040C, strain CLN3, hits give low values 0.995 | locus YCL061C, strain MRC1 (second series), hits give low values 1.01 | locus YDR363W, strain ESC2, hits give low values 1 | locus YER002W, strain NOP16, hits give low values 0.983 | locus YGR229C, strain SMI1, hits give low values 1.02 | locus YJR075W, strain HOC1, hits give low values 1.01 | locus YNL175C, strain NOP13, hits give low values 0.996 | locus YNL197C, strain WHI3, hits give low values 1 | locus YNL224C, strain SQS1, hits give low values 1 | locus YNL322C, strain KRE1, hits give low values 1.01 | locus YOR083W, strain WHI5 (second series), hits give low values 1.01 | locus YPL055C, strain LGE1, hits give low values 1.01 | locus YPL241C, strain CIN2, hits give low values 1
